Laboratory results from PubChem BioAssay (EPA / NIEHS).
Active and inactive are the calls of the source. Rule for the calls: active = hit-call score of the fitted dose curve at least 0.9, where 1 is the maximum; inactive = score below 0.9.

test: ATG_Ets_CIS: Attagene CIS-FACTORIAL HepG2 Assay for human Erythroblast Transformation Specific (ETS) (AID 2282941); details: HepG2 ETS cis-reporter transcription, actives raise or lower the signal
Procedure: ATG_CIS is a cell-based, multiplexed-readout assay that uses HepG2, a human liver cell line, with measurements taken at 24 hours after chemical dosing in a 24-well plate.ATG_Ets_CIS is one of 52 assay component(s) measured or calculated from the ATG_CIS assay. It is designed to make measurements of mRNA induction, a form of inducible reporter, as detected with fluorescence intensity signals by Reverse transcription polymerase chain reaction (RT-PCR) and Capillary electrophoresis technology.Data from the assay component ATG_Ets_CIS was analyzed into 1 assay endpoint. This assay endpoint, ATG_Ets_CIS, was analyzed with bidirectional fitting relative to DMSO as the negative control and baseline of activity. Using a type of inducible reporter, measures of mRNA for gain or loss-of-signal activity can be used to understand the reporter gene at the transcription factor-level as they relate to the gene ETS1. Furthermore, this assay endpoint can be referred to as a primary readout, because this assay has produced multiple assay endpoints where this one serves a reporter gene function. To generalize the intended target to other relatable targets, this assay endpoint is annotated to the dna binding intended target family, where the subfamily is winged helix-turn-helix.
Human liver HepG2 cells are transiently transfected with multiple reporter transcription units (MRTUs) in 6-well plates using FuGene 6 reagent (Roche; 3 ml FuGene/1 mg DNA). The MRTU constructs are regulated by a cis-regulating element (promoter). […] A major difference between the CIS and TRANS system is that in CIS activities of endogenous TFs are measured, whereas the TRANS assay evaluates changes in activities of exogenous, chimeric NR-Gal4 proteins. […] At the end of 24 hour incubation, total RNA was isolated using TriZol reagent (Invitrogen). The isolated RNA is then reverse-transcribed using oligo(dT) primer and Mo-MLV reverse transcriptase (Invitrogen) with DNAse I (Ambion) treatment for 30 min. The one-tenth of the produced cDNA was amplified by PCR using Taq DNA polymerase (Invitrogen) and two reporter sequence-specific primers. The PCR products were fluorescently labeled by primer extension with 6-arboxyfluorescein (6-FAM) 5'-labeled reporter sequence-specific primer (2 min at 95 C, 20 s at 68 C and 10 min at 72 C) and these products were digested with 5U of HpaI (New England Biolabs) for 2h at 37 C. The fragments were purified using Qiaquick PCR columns (Qiagen), analyzed on an ABI 3130xL genetic analyzer (Applied Biosystems) with peak positions identified by using a set of X-rhodamine (ROX)-labeled MapMarker1000 molecular weight standards (BioVentures). The raw capillary electrophoresis data was processed using Attagraph software (Attagene).

outcome, inactive:
COc1ccc2nc(N)sc2c1
CC(=O)c1ccc[nH]1
N#CCc1ccc(Cl)cc1Cl
CCCCC/C=C\C/C=C\CCCCCCCC(=O)OC
CC1OC1C1CCC2(C)OC2C1 (stereo not given)
CCCCC(CC)COCC1CO1 (stereo not given)
COC(=O)C1=C(C)NC(C)=C(C(=O)OCC(C)C)C1c1ccccc1[N+](=O)[O-] (stereo not given)
O=C(O)Cc1c(Cl)ccc(Cl)c1Cl
CCOC(=O)c1ccccc1C(=C1C=C(Br)C(=O)C(Br)=C1)c1cc(Br)c(O)c(Br)c1
O=C(Oc1ccccc1)c1ccc2ccccc2c1O
COc1ccc(-c2coc3cc(O)ccc3c2=O)cc1
O=Cc1ccc(CO)o1
CCCc1ccc(OC)cc1
OC1CCCC1
CC(C)CCCC(C)CC=O (stereo not given)
O=C(c1ccccc1)C1CCC1
[Cl][Nd]([Cl])[Cl]
COC(=O)/C=C/C(C)=C\C=C\C(C)=C\C=C\C=C(C)\C=C\C=C(C)\C=C\C(=O)O
O=C1c2ccccc2C(=O)C1c1nc2ccccc2c(Br)c1O
OCCc1ccncc1
CC(=O)OCc1ccco1
O=c1cc(-c2ccccc2)oc2ccccc12
c1ccc(-c2ccccn2)nc1
CC(C)c1ccc(C=O)cc1
COc1ccc([C@@H]2CC(=O)c3c(O)cc(O[C@@H]4O[C@H](CO[C@@H]5O[C@@H](C)[C@H](O)[C@@H](O)[C@H]5O)[C@@H](O)[C@H](O)[C@H]4O)cc3O2)cc1OC
CC(C)(C)c1ccc(N)cc1
CNC(=S)NN
CCN(CC)c1ccc(C(=O)c2ccccc2C(=O)O)c(O)c1
O=C(c1ccc(O)cc1)c1ccc(O)cc1O
CC(=O)CC(N)=O
CC(=O)c1ccc2c(c1)CCCC2
CC1=NC(C)OC1C (stereo not given)
O=C1OC(=O)c2cc(Oc3ccc4c(c3)C(=O)OC4=O)ccc21
C=C(C)C(=O)OCC(C)C
CC1=Nc2ccc3ccccc3c2C1(C)C
CCCCC(CC)CCC(CC(C)C)OS(=O)(=O)O (stereo not given)
CC(C)=CCC/C(C)=C\C#N
O=P(O)(O)Oc1ccccc1
CCCCCCCCCCc1ccccc1
CC(C)=CC1CC(C)CCO1 (stereo not given)
